About 1,900 (0.58%) of roughly 330,000 compounds were called active. Not shown: some 4% with an inconclusive outcome. These entries were drawn from the full list. Potency and affinity values are given separately. Values without a mark were called inactive. No stated cut-off is given here; in the data, inconclusive means inhibition above about 70% without an active follow-up result; inactive means below that.

The nature of this experiment: M. tuberculosis growth inhibition, HTS (AID 449762).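 Further: bacterial growth assessed after seven days of incubation.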 The note with it: M. tuberculosis H37Rv growth inhibition, 7H9 media; at 25 µM; active compounds read high.
Consider `CCC(=O)CCC(=O)c1ccc2ccccc2c1`, for which the inhibition was 9.13%. In the case of `COc1cccc2c1C(=O)C=C(C)C2=O` it was -8.66%; in that of `O=C1C=C(O)c2c(O)cccc2C1=O`, -6.54%. Turning to `CC(=O)NC12CC3CC(C1)CC(C(=O)Nc1c(C)n(C)n(-c4ccccc4)c1=O)(C3)C2`, the inhibition was -13%. As for `COc1ccc(NC(=O)CSc2nnnn2-c2ccc(F)cc2)cc1`, the inhibition was -7.12%.

Regarding `C[C@@]12C(=O)N(CCO)CC(=O)N1[C@H](/C=C/c1ccccc1)[C@@H]1C(=O)N(c3ccccc3)C(=O)[C@@H]12`, the inhibition is -1.57%. Then `CC1(C)CN(c2cccc(C#N)c2)C1=O`, with -3.52%; and `CC(=O)OCC1(C)CN(c2ccccc2)N(C(=O)c2ccc(F)cc2)C1=O` (stereo not drawn), with 37.7%. For the compound `COc1cccc(CN(C(=O)c2ccccc2Br)C2CCS(=O)(=O)C2)c1` (stereo not drawn), the inhibition is -0.47%. Consider `CC1(C)CC(=O)C2=C(C1)NC(Nc1nc3ccccc3o1)=NC21CCCCC1`, for which the inhibition is -1.05%.

Consider `CC1(C)CC(=O)C2=C(C1)NC(Nc1nc3ccccc3o1)=NC21CCCC1`, for which the inhibition is -11%. Then `O=C(CN1C(=O)c2ccccc2S1(=O)=O)NC1CC2CCC1C2` (stereo not drawn), with -4.11%; and `CN1CCN(c2ccc(NC(=O)CN3CCOCC3)cc2F)CC1`, with -4.73%; and `C=CCNC(=S)NC(=O)c1csc([N+](=O)[O-])c1`, with 18.2%.

`CC(C)CNC(=S)NC(=O)c1ccc([N+](=O)[O-])cc1`: the inhibition was 11.6%. On to `CCn1c(SCC(=O)N/N=C/c2ccccc2OCC(=O)O)nnc1-c1ccc(OC)cc1`, for which the inhibition is 1.34%.

Take `Oc1ccc(CNc2ccc(F)cc2)c2cccnc12`: the inhibition was -1.78%. For `Cc1cccc(NCc2ccc(O)c3ncccc23)c1`, the inhibition is 14.1%. In the case of `Oc1ccc(CN2CCN(Cc3ccccc3)CC2)c2cccnc12`, the inhibition is 14.4%. Regarding `Oc1ccc(CNc2ccccc2)c2cccnc12`, the inhibition was -3.76%. In the case of `Cc1cccnc1NCc1ccc(O)c2ncccc12` it was 51.8%; in that of `OCc1ccc(O)c2ncccc12`, 52.4%. On to `Oc1ccc(CN2CCCc3ccccc32)c2cccnc12`, for which the inhibition is -5.25%.

On to `Cc1ccccc1NCc1ccc(O)c2ncccc12`, for which the inhibition is 2.36%.

For `COc1ccc(S(=O)(=O)N(Cc2ccc(OC)c(OC)c2)Cc2ccco2)cc1`, the inhibition was 12.4%.

For the compound `O=C1NNC(=O)C1c1ccccc1`, the inhibition is 0.86%. Consider `COc1cccc(C2[C@H](C)C3(CCN2C)OCCO3)c1` (stereo partly drawn), for which the inhibition was 1.26%.

With `C=CCN(C(=O)c1csnn1)C(C(=O)NCc1ccccc1)c1ccccc1F` (stereo not drawn), the inhibition is 5.11%. Then `COc1ccc(NC(=S)N2CCC(c3ccccc3)C2)cc1` (stereo not drawn), with 0.04%. As for `CCCC(=O)OCC(=O)Nc1ccc([N+](=O)[O-])cc1C#N`, the inhibition is 0.66%. In the case of `O=C1CCc2cc(S(=O)(=O)NCCc3ccccc3)cc3c2N1CC3` it was -3.75%; in that of `CN1CCN(CC(O)COc2ccc(C(=O)O)cc2)CC1` (stereo not drawn), 4%. Then `COc1ccc(C=O)cc1CN1CCCN(Cc2ccccc2F)S1(=O)=O`, with 9.36%; and `C=CCc1cc(C)ccc1OCCOCCC(C(=O)OCC)C(=O)OCC`, with -7.06%; and `C=CCc1cc(OC)ccc1OCCOCCC(C(=O)OCC)C(=O)OCC`, with -13%. On to `O=C(NN=C1CCCC1)c1[nH]c2ccc(Br)cc2c1-c1ccccc1`, for which the inhibition is 62%. Then `Cc1ccc2[nH]c(C(=O)O)c(-c3ccccc3)c2c1`, with 6.59%; and `CCOC(=O)Cn1cnc2c(nnn2-c2ccc(C)cc2)c1=O`, with -14.9%. With `CCC(NC(=O)c1cc(COc2c(F)cccc2F)on1)c1ccncc1` (stereo not drawn), the inhibition was -2.33%.

Consider `CC(CN1C(C)CCCC1C)OC(=O)c1cccc(F)c1` (stereo not drawn), for which the inhibition is 3.14%. Regarding `CC(C)C1CC(CCN)(Cc2ccccc2)CCO1` (stereo not drawn), the inhibition is 1.79%.

For `COc1ccc2cc(C#N)c(N3CCOCC3)nc2c1`, the inhibition is 3.82%. Then `COc1ccc2cc(C#N)c(N3CCN(C(=O)c4ccccc4C)CC3)nc2c1`, with 11.1%; and `O=S(=O)(CCN1CCSCC1)c1ccc(Cl)cc1`, with -12.2%; and `CSCCC(NC(=O)COc1ccccc1)C(=O)N1CCN(C(C)=O)CC1` (stereo not drawn), with 4.67%. Then `Cc1nc2ccccn2c1C(=O)N/N=C/c1ccccc1`, with -1.76%. `Cc1ccc(NC(=O)c2c(C)nc3ccccn23)cc1C`: the inhibition was -2.44%. On to `CCOC(=O)N1CCN(C(=O)COC(=O)Cc2ccc(OC)cc2)CC1`, for which the inhibition is -5.2%. Regarding `CC(C)CNC(=O)c1cccc(NC(=O)Cc2ccc(Cl)cc2)c1`, the inhibition is -1.92%. Take `CCc1nc(C)cn1S(=O)(=O)c1cc(F)ccc1OC`: the inhibition is 0.63%. Then `Cc1ccc(OS(=O)Nc2cccc3nccnc23)cc1` (stereo not drawn), with 49%; and `Fc1ccc(Nc2cccc3nccnc23)cc1`, with 7.88%; and `CNC(=S)NNC(=O)c1cc(-c2cccnc2)nc2ccccc12`, with -1.9%. With `COc1ccc(NC(=O)COC(=O)CCc2ccc(S(=O)(=O)N3CCOCC3)cc2)c(OC)c1`, the inhibition was -0.81%.

With `Cc1[nH]n(-c2ccccc2)c(=O)c1C(=O)c1ccc(Cl)cc1`, the inhibition was 67.2%. Then `Cc1[nH]n(-c2ccccc2)c(=O)c1C(=O)c1ccccc1`, with 1.23%. As for `CCCSc1cc(NCCOC(C)=O)c([N+](=O)[O-])c2nonc12`, the inhibition was 14.4%. For `COC(=O)CCSc1cc(NCCOC(C)=O)c([N+](=O)[O-])c2nonc12`, the inhibition was 27.1%.

Turning to `O=c1cc(CO)oc(C(Nc2ccccn2)c2cccc(F)c2)c1O` (stereo not drawn), the inhibition was -4.25%. For `Cc1ccc(-n2ccnc2SCC(=O)c2c(N)n(C3CC3)c(=O)[nH]c2=O)cc1C`, the inhibition is -3.24%. Turning to `CC(OC(=O)CCC(=O)c1cccs1)C(=O)Nc1ccccc1[N+](=O)[O-]` (stereo not drawn), the inhibition was -1.97%. Then `COc1ccc(OCCCC(=O)OC(C)C(=O)Nc2ccc(NC(C)=O)cc2)cc1` (stereo not drawn), with -25.7%. Then `O=C(CC12CC3CC(CC(Br)(C3)C1)C2)Nc1cccc(S(=O)(=O)NC2=NCCC2)c1`, with 7.59%; and `CC(C)(C)NC(=S)N1CCn2cccc2C1c1cccnc1` (stereo not drawn), with -4.33%. As for `O=C(N/N=C/c1ccc2ncccc2c1)c1cccc([N+](=O)[O-])c1`, the inhibition was 10.3%. In the case of `CCCCNC(=O)CSc1nc2cc3c(cc2c(=O)n1Cc1ccco1)OCO3` it was -13%; in that of `CCN1C(=O)/C(=C/c2ccc(N3CCCC3)cc2)NC1=S`, -3.08%; in that of `COC(=O)COc1ccc(/C=C2/NC(=O)N(CC(=O)OC)C2=O)cc1`, 0.75%. In the case of `CN(CC(=O)Nc1c(Cl)cccc1Cl)C(=O)Cc1cccs1` it was -16.5%; in that of `O=C(Nc1cccc(-c2nc3ccccc3s2)c1)c1cc(=O)c2ccccc2o1`, 10.9%. Turning to `Cn1ncc([N+](=O)[O-])c1C(=O)Nc1cccc(Cl)c1`, the inhibition was -25.5%. As to `Cc1nc2c3ccccc3nc(NNC(=O)CCC(=O)N3CCC(C)CC3)n2n1`, the inhibition was -3.15%.

In the case of `Cc1nonc1OCCN1CCN(c2ccc([N+](=O)[O-])cc2)CC1`, the inhibition was 9.04%.

Take `Cc1ccc(S(=O)(=O)Nc2ccc(C(N)=O)cc2)cc1[N+](=O)[O-]`: the inhibition was -1.5%. Then `CCOC(=O)c1ccc(NC(C)=O)c([N+](=O)[O-])c1`, with -9.36%. Then `CCCNc1ccc(C(=O)OCC)cc1[N+](=O)[O-]`, with -11.2%; and `O=C(/C=C/c1ccccc1)N/C(=C/c1ccccc1)C(=O)Nc1cccc(C(=O)O)c1`, with -8.21%.

As to `Nc1cc2c(cc1C(=O)c1ccc(Cl)cc1)OCCO2`, the inhibition was 4.52%. As for `O=C(COc1ccc(Cl)cc1Cl)N/N=C/c1cccnc1`, the inhibition was -6.12%.

For `CN(C)c1ccc(NC(=O)c2ccncc2)c2ccccc12`, the inhibition was -1.45%. For the compound `COc1cc(OC)cc(C(=O)Nc2ccc(N(C)C)c3ccccc23)c1`, the inhibition is 1.99%.

`CCOC(=O)C1=C(C)Nc2nc(C)nn2C1c1ccc(C)cc1` (stereo not drawn): the inhibition is 5.22%.

Take `CCCCN(CCCC)Cc1ccc(C(=O)NNC(=O)Nc2ccc(F)cc2)o1`: the inhibition is 4.32%.

`CC(=O)Nc1ccc(S(=O)(=O)N[C@@H](C)C(=O)N2CCN(C/C=C/c3ccccc3)CC2)cc1`: the inhibition is -13.2%.

As to `Cc1ccc(S(=O)(=O)NC(CC(C)C)C(=O)N2CCCC2)cc1` (stereo not drawn), the inhibition was -3.51%. Then `COc1ccc(-c2ccc(-c3nnn(CC(C)=O)n3)cc2)cc1`, with 12.6%; and `COc1cccc(CN(C)C(=O)C(CCSC)NS(=O)(=O)c2ccc3c(c2)OCCO3)c1OC` (stereo not drawn), with -2%. For `CCCCn1cnc2c(oc3nc4c(cc32)CCCC4)c1=O`, the inhibition is 5.81%. `Oc1ccc2ccccc2c1N=Nc1ccccc1F`: the inhibition is -3.05%.

As to `Oc1ccc2ccccc2c1/C=N/c1nccs1`, the inhibition was 0.82%. As to `CCOC(=O)c1sc(NC(=O)C(OC(C)=O)c2ccccc2)nc1C` (stereo not drawn), the inhibition is -4.59%. In the case of `COc1ccc(OC)c(C(O)C2CCCCN2)c1` (stereo not drawn), the inhibition is 0.57%. Consider `O=C(O)c1cc(C(F)(F)F)nc2c(C(F)(F)F)cccc12`, for which the inhibition is -3.33%. Then `Cc1sc2nc(-c3ccc(Br)cc3)oc(=O)c2c1C`, with 7.29%.

For the compound `O=C1[C@@H]2Cc3c([nH]c4ccccc34)CN2C(=O)CN1CCCCCO`, the inhibition was -3.43%. As to `c1ccc(Nc2ccccn2)nc1`, the inhibition was 4.45%. Then `c1ccc(Nc2ccccc2Nc2ccccn2)nc1`, with -3.39%.

Take `O=C(NC1CCS(=O)(=O)C1)/C(=C/c1ccco1)NC(=O)c1ccccc1` (stereo not drawn): the inhibition is -0.22%.
